Our source for the sensor-assay potency score (higher = more potent) values is the OligoGym collection.

Targets include LONP1; LMO4; LNPEP; LNX1; LRDD; LRRC15; LRRC45; LTA4H; LSG1; LRRC8D.
Common to all, as to experiment: pooled miR-30 sensor sort-seq; sequence = guide strand
Common to all, as to settings: shRNA
Further: reference of the scale not given here.

Sequence TTGCGGACACCGCTCTCGCGGC came in with a sensor-assay potency score (higher = more potent) in the assay with LONP1 of -1.33.

In the case of TTCACTCGCAGGAATCGACTGT, in the assay with LMO4, the sensor-assay potency score (higher = more potent) is 0.156.

On to TTGAATAGATGCATAGCTGTGA, for which, in the assay with LNPEP, the sensor-assay potency score (higher = more potent) turned out to be 0.497.

Take TAACACCTTCTCCACTTGCTTC: the sensor-assay potency score (higher = more potent) with LONP1 is -1.18.

As for TGGTGTAACAGGACGTGCCGAT, the sensor-assay potency score (higher = more potent) with LMO4 was -0.601.

TACAGTTATACAAGCACCGTGG registered a sensor-assay potency score (higher = more potent) in the assay with LNX1 of -0.0834.

In the assay with LNX1, TTTTTGGATATTTACCACCTTC displayed a sensor-assay potency score (higher = more potent) of -0.64.

In the assay with LNPEP, TAAATAACTACATACTGCCCAA came in with a sensor-assay potency score (higher = more potent) of -0.52.

TTTCCGTAACACCTTCTCCACT came in with a sensor-assay potency score (higher = more potent) with LONP1 of -1.42.

With TAGATGATCATACTTTTCCTGA, in the assay with LNX1, the sensor-assay potency score (higher = more potent) was -0.507.

In the case of TTTCTTGGCTTGAAACTGCTGA, in the assay with LNPEP, the sensor-assay potency score (higher = more potent) is 0.246.

As to AAAGCTTTGAGTACTATCGAGG, the sensor-assay potency score (higher = more potent) with LNX1 was -0.642.

Take TTGAGAATCACATGAAAGCTGT: the sensor-assay potency score (higher = more potent) in the assay with LNX1 came to 0.307.

With TTACAGTTATACAAGCACCGTG, the sensor-assay potency score (higher = more potent) in the assay with LNX1 is -0.215.

On to TAAACTGCCATTGATGTAGTGA, for which the sensor-assay potency score (higher = more potent) with LMO4 was found to be 0.368.

Sequence TTCTCTTTGACAAAATCCCATG displayed a sensor-assay potency score (higher = more potent) in the assay with LNPEP of -1.18.

TTGAATAATTTCTTCCTTCAGT gave a sensor-assay potency score (higher = more potent) with LNPEP of -0.0999.

For TAGAAGTCCTTCTTGTTCTCGG, the sensor-assay potency score (higher = more potent) with LONP1 was 0.532.

Sequence TACAGGTCCAAGCTCAGCCGGT showed a sensor-assay potency score (higher = more potent) with LRDD of -1.52.

With AATCCTCTGAAGCATCTCCTGC, the sensor-assay potency score (higher = more potent) with LRDD is -1.15.

As for TAGTCAGATCAGTGTAGTCTTC, the sensor-assay potency score (higher = more potent) with LRRC15 was -1.03.

Sequence TGACATGCTGGTCATCTCCTGC returned a sensor-assay potency score (higher = more potent) with LRRC45 of -0.943.

Consider TTGGAGAGTGACTTGTCGCCTG, for which the sensor-assay potency score (higher = more potent) with LTA4H was 0.145.

In the assay with LSG1, TTGATTGTTGAACTCTTACCAA came in with a sensor-assay potency score (higher = more potent) of -0.2.

Turning to TAAACTTCATTCTTCCTTGTTC, the sensor-assay potency score (higher = more potent) in the assay with LTA4H amounted to 0.185.

Take TAAGGTGCCGCAACTCTCGGAG: the sensor-assay potency score (higher = more potent) with LRRC8D was determined as 0.33.

In turn, TTATGAATGACTAACTTTGTAA gave a sensor-assay potency score (higher = more potent) in the assay with LRRC8D of -0.367.

TTGTAGCTCACATCTAAGCATC returned a sensor-assay potency score (higher = more potent) with LRRC8D of -1.4.

Take TTCTGCAGGAAGCTCGCCCTCT: the sensor-assay potency score (higher = more potent) in the assay with LRRC45 is -0.654.

In the assay with LTA4H, TGTAACTTTGTCTTTCTCCAAG showed a sensor-assay potency score (higher = more potent) of -0.956.

On to TTGTGTATCTGCCTCTTCTGTG, for which the sensor-assay potency score (higher = more potent) with LSG1 was -0.396.

TTTTTCTATTGTAAGGTCCTTT: the sensor-assay potency score (higher = more potent) in the assay with LTA4H was determined as 0.0919.

In the assay with LRRC8D, TTAACATAACAACAGCTAGGTA displayed a sensor-assay potency score (higher = more potent) of -0.589.

In the assay with LRRC8D, TTTTTGAGCAAATACACCCAGG had a sensor-assay potency score (higher = more potent) of -0.941.

TTTGTAAACATTCAGTAGCGGC showed a sensor-assay potency score (higher = more potent) in the assay with LRRC8D of -0.948.

The sequence TATATCTGTCAGATCAACCACA had a sensor-assay potency score (higher = more potent) with LTA4H of 0.143.

For AATAGTCTCCATCAAGTCGAGG, in the assay with LRRC45, the sensor-assay potency score (higher = more potent) is -1.73.

As for TTGATGAGAAGAGAGATCCTTC, in the assay with LTA4H, the sensor-assay potency score (higher = more potent) is 0.703.

For the sequence TATAGATCAAGTCACTATCTTC, in the assay with LRRC8D, the sensor-assay potency score (higher = more potent) was -0.519.

With TGTGTCTCGTGAACCATCCCTT, the sensor-assay potency score (higher = more potent) with LSG1 stood at 0.477.

TTTCGAGCATCTACTATCTGGA: the sensor-assay potency score (higher = more potent) with LSG1 is -0.305.

With TTGTCCATTGATCACTACTTTT, the sensor-assay potency score (higher = more potent) in the assay with LTA4H was -1.71.

TAGACTCCCGCTCTGCAGCTTC came in with a sensor-assay potency score (higher = more potent) with LRRC45 of -0.306.

Turning to TTATCCAGGATTGTCATGCTGG, the sensor-assay potency score (higher = more potent) with LRRC8D was -0.286.

Regarding TTTGACTTCTTGTCCATTGATC, the sensor-assay potency score (higher = more potent) with LTA4H is -0.618.

As to TAACATAACAACAGCTAGGTAA, the sensor-assay potency score (higher = more potent) with LRRC8D was -0.029.

As for TTGTGTGCAACCAGGAGTCAGT, in the assay with LSG1, the sensor-assay potency score (higher = more potent) is -0.781.

TAATATTAAGTTTTTCAGCTAC gave a sensor-assay potency score (higher = more potent) with LSG1 of -0.362.

TAGCTCACATCTAAGCATCTGA displayed a sensor-assay potency score (higher = more potent) with LRRC8D of 0.32.

Sequence TTGAACTCTTACCAACATTAGG gave a sensor-assay potency score (higher = more potent) with LSG1 of -1.3.

As for TTTGTATCCAAAACCAGGCTGC, the sensor-assay potency score (higher = more potent) in the assay with LTA4H turned out to be 0.416.

Sequence TGCAGCTTCCTGCTGCTCCAGC displayed a sensor-assay potency score (higher = more potent) in the assay with LRRC45 of -1.24.

Consider TGATCTTCCACAACAAGCCCGC, for which the sensor-assay potency score (higher = more potent) in the assay with LRRC8D was -0.444.

In the assay with LSG1, TTGTTGAACTCTTACCAACATT returned a sensor-assay potency score (higher = more potent) of -1.39.

The sequence TGATTGTTGAACTCTTACCAAC registered a sensor-assay potency score (higher = more potent) with LSG1 of -1.62.

In the assay with LSG1, TTGCTTTGTCTATCATCTCTGT yielded a sensor-assay potency score (higher = more potent) of -0.0591.

Consider TTAAGTACAACTCTCGAAGGTT, for which the sensor-assay potency score (higher = more potent) with LRRC8D came to 0.166.

TGACTGATCTGGTTGTTGCGGA had a sensor-assay potency score (higher = more potent) with LRRC45 of 0.13.

Consider TTTCACAGAAGGAGTGTCCTGA, for which, in the assay with LTA4H, the sensor-assay potency score (higher = more potent) worked out at 0.561.

Regarding TTCTGTTCCTCTTCTAGCCGGA, the sensor-assay potency score (higher = more potent) in the assay with LSG1 was 0.394.
